Data from article PMC13494018.
A number with no mark means an inactive call. No rule for the calls is given here.

B1: design_614_ef6b398b-10cb-4a07-8087-96dafb4f9c83_88_dldesign_0_cycle1_af2pred (protein)
chain: GAALEEALRARAEAARRAMVAVSQAYQLDPALGNEYLARLSEAIAAAEKVLAEGKAKTPEAAAKAVKAAAEEIAALAEEIAAAVEALK
B2: design_614_ef6b398b-10cb-4a07-8087-96dafb4f9c83_822_dldesign_0_cycle1_af2pred (protein)
chain: AEEEKRRAIAEAAMRQFKEIAEGAAATALANPAIADGALASVKALGKNLVEGAKAQSPELGKKAAEVAKEAIEKVEKAAKEAKAA
B3: design_613_5efed0bc-64ba-423b-b3f9-a246574e49bb_1611_dldesign_0_cycle1_af2pred (protein)
chain: DAAAKAKAKEAEAKGKELIAKAKAAAEAGDYDAANAYLQQAIKLGMEMASSGASQAEVDVGAKIVSAVVEAMEYMSAQRRARR
B4: design_614_ef6b398b-10cb-4a07-8087-96dafb4f9c83_149_dldesign_0_cycle1_af2pred (protein)
chain: MEEAEKYLKKAEEIVEKAKEEALKYAKEGDIGAAVETLAKALKEARKLYEKAGKAGDPEEAEKKAKEAEERINQAMAEAARTALEVAN
B5: design_613_5efed0bc-64ba-423b-b3f9-a246574e49bb_1763_dldesign_0_cycle1_af2pred (protein)
chain: LQELIENGETLEALGKSAAAAGFNATAKRLYQDAAEQYKKAAEKAKELGDEELAKEYEAKAKEAEAKAKEY
B6: design_613_5efed0bc-64ba-423b-b3f9-a246574e49bb_2052_dldesign_0_cycle1_af2pred (protein)
chain: GGAAAIALAEAVARQAERQAEEAIAIAPERAPEIEELLERARELAKQAVALAKAGDLGAATEHVVKALELVGEIGRIAREAAAA
B7: design_613_5efed0bc-64ba-423b-b3f9-a246574e49bb_992_dldesign_0_cycle1_af2pred (protein)
chain: GERVEELRALVEEAARVSPELAALAQEALRLYLRGLALSANPATAARGEAAFAESERLAAEARARLAERLAAAAA
B8: design_613_5efed0bc-64ba-423b-b3f9-a246574e49bb_1032_dldesign_0_cycle1_af2pred (protein)
chain: AQAKADELEALGKEAEKKAKEAKNPEAAALYKGAAELMNAMAEAARQTPEFADQLYRMGKASYEALKTEAEKKEAAYKEKE
B9: design_614_ef6b398b-10cb-4a07-8087-96dafb4f9c83_520_dldesign_0_cycle1_af2pred (protein)
chain: AEGKALFEATKKEMEELREKGKAGTPELAKEQAAKILSLGLRTQGVLQTLGHTAEGDAALEYAKEVAEKAREWAKK
B10: design_613_5efed0bc-64ba-423b-b3f9-a246574e49bb_1256_dldesign_0_cycle1_af2pred (protein)
chain: DKAVTSAILRKSLAHARRQLAAATTAEEAEAVAQTAQVLADAAKAAGDAATAAEAAALAAEARAKAAALRAAEEAAA
B11: design_613_5efed0bc-64ba-423b-b3f9-a246574e49bb_1210_dldesign_0_cycle1_af2pred (protein)
chain: AEKIEKLTKALELLLEALKHKDDIELARELAKKAAELLKEAGAEEAAKYAEAAAKATDKEEMTELLNKAAGKAAKAIIDAQKAAA
B12: design_613_5efed0bc-64ba-423b-b3f9-a246574e49bb_1343_dldesign_0_cycle1_af2pred (protein)
chain: LAEAAERTARAIERNALEAIKTLSPEEAKRAAELAVTMLEGLAIAAPEAAPVARGLAERVRAAEREYTSKKLAE
B13: design_613_5efed0bc-64ba-423b-b3f9-a246574e49bb_1341_dldesign_0_cycle1_af2pred (protein)
chain: AVAAAGAKGLAAAAKSVAEATIRLAEQVAKEDPSKAEQAKAIAEQAKAAAAAAAKAAEAGDTAAAQAQFQKLVALYQQVLDLAK
B14: design_613_5efed0bc-64ba-423b-b3f9-a246574e49bb_1837_dldesign_0_cycle1_af2pred (protein)
chain: MTPREKAIAAINAATALAAAAVPAYADTFADLAGIVLTALEAGTGPTAVRVVGQAVVNVLRGAGATAAADAVAALYDEALEAAKAAA
B15: design_614_ef6b398b-10cb-4a07-8087-96dafb4f9c83_13_dldesign_0_cycle1_af2pred (protein)
chain: SEAEKQAIEIAIAAVLKAGELAGVPEEAKKVAEKIKKSNAGAALAIASAFLNRAAAAAEAAGDAATAAAIRALRTATTAKILALLRG
B16: design_613_5efed0bc-64ba-423b-b3f9-a246574e49bb_2281_dldesign_0_cycle1_af2pred (protein)
chain: AAAELIAKAKEYQAKALEYVKLAKEAEAAAKAATPEEGAKLNAKADFFNAMALVYAQRAAALLAQVDPALAKAALEKVQKAIA
B17: design_613_5efed0bc-64ba-423b-b3f9-a246574e49bb_1796_dldesign_0_cycle1_af2pred (protein)
chain: SAANIAAAKAYANMAATLAKQAGNEEAAKKAKEAAKVAADKEKATKLLKEAEELLKKEPAEKAPYTNKALEFIKLAKEALSKL
B18: design_613_5efed0bc-64ba-423b-b3f9-a246574e49bb_2054_dldesign_0_cycle1_af2pred (protein)
chain: FERAARAVEAVIELLRLLAEGNPATAAELRARAEELEAELAKARELAEKEGPEAGKARAEAIAAEGRRLLAEASRTAV
B19: design_613_5efed0bc-64ba-423b-b3f9-a246574e49bb_1308_dldesign_0_cycle1_af2pred (protein)
chain: AAAEKAKEAAKKAEELAKYAEEHKEELTPEELRKIGYELVKQGNTLLQAGGAAQAAAQKAFGYAAEVAELIRE
B20: design_613_5efed0bc-64ba-423b-b3f9-a246574e49bb_1180_dldesign_0_cycle1_af2pred (protein)
chain: AEAEEKKRRAEAHVQAAEVYITAARSAMEAGLTDAALAHAKRAIEHAQKAIELGEPRGKELLAEAEAVLKEVKA
B21: design_613_5efed0bc-64ba-423b-b3f9-a246574e49bb_2086_dldesign_0_cycle1_af2pred (protein)
chain: AEDERRVASMRELAAQLVAIAEANAANPAALAIVRASALAAGRSFAAAASPEAAAEILAIAAATAARIAAIAAAAAAAA
B22: design_614_ef6b398b-10cb-4a07-8087-96dafb4f9c83_652_dldesign_0_cycle1_af2pred (protein)
chain: GAAEEAKKWAKKAEEALKAAQKAADAAGKTPTLQQYVDNAKRAAEKAKETSKDPSKVEQTKGWAKMAELWAQAAKQQAAAVAAA
B23: design_613_5efed0bc-64ba-423b-b3f9-a246574e49bb_898_dldesign_0_cycle1_af2pred (protein)
chain: GEEEERLRREGERIVEEARRLAEEAVAAIKAAAPDVAKATAILIDYLKRIDELVKRAAPYPEAAAEVAELGNRASAQGIRYIMAAA
B24: design_613_5efed0bc-64ba-423b-b3f9-a246574e49bb_1398_dldesign_0_cycle1_af2pred (protein)
chain: MEEVKEEMEKLLEKVKKAVAEDVGKGGEVLVEFVKKGAELAANSTPEAAAYARKKMKEAINIVLEATLAA
B25: design_613_5efed0bc-64ba-423b-b3f9-a246574e49bb_1212_dldesign_0_cycle1_af2pred (protein)
chain: SPVEVALAAAKATVKSAEKANVESAEKLAEVAKDLAEYAAKLGGEEAKKEAEKIKKEAEEAVKKQKERAAAA
B26: design_614_ef6b398b-10cb-4a07-8087-96dafb4f9c83_786_dldesign_0_cycle1_af2pred (protein)
chain: STEQAAQIALNTAKANYKAAKAAAAAGDLAQAEANVKNLKLLTEAAKYYDPEAGKEVEKYYKEAKEAVEKAKAA
B27: design_613_5efed0bc-64ba-423b-b3f9-a246574e49bb_1387_dldesign_0_cycle1_af2pred (protein)
chain: AAAAAQAGQLAVQAAQGMIKKAKEILKRMPEVDPEKALASAKGVTDVAQALADQAIASPATAAQGKALKAEAKAVLAEAEKAAA
B28: design_613_5efed0bc-64ba-423b-b3f9-a246574e49bb_2419_dldesign_0_cycle1_af2pred (protein)
chain: ALGQQLVQQAKEKGKELLEIAKKGTAADAGEAAVELARFTSETARQLEQAGLPAAAQQVLAIGQKTLKEISAIGIAKITA
B29: design_613_5efed0bc-64ba-423b-b3f9-a246574e49bb_2155_dldesign_0_cycle1_af2pred (protein)
chain: AAAQAAAVATAAGQALLKQGKKLFEEGKKSGDKKLLEEAAKNFELAATMYAQASAAAGGAADANKKEAEAKLEEAKAAI
B30: design_614_ef6b398b-10cb-4a07-8087-96dafb4f9c83_4_dldesign_0_cycle1_af2pred (protein)
chain: AAGDEAANAAIALGQVLGPEVAEETTKAVEYMKSGSEKEKAKEYAEKAVELAEKVGPNSAASLKAILEKAEKLFS
B31: design_613_5efed0bc-64ba-423b-b3f9-a246574e49bb_1183_dldesign_0_cycle1_af2pred (protein)
chain: AEAQKLLEEARKLKEKAFALSPLQVGESLRYASELRKLAEKAAEADPSLAPEAKALAEETSAHVAAKARAGIAAQAA
B32: design_614_ef6b398b-10cb-4a07-8087-96dafb4f9c83_806_dldesign_0_cycle1_af2pred (protein)
chain: AAAQLAAENIALAKAIFEEVRKEALKAIEALKKAKEAASDPELAAKYLEKAKEALKKAEELAAKGSEGIALLARNYVRSLLASTA
B33: design_613_5efed0bc-64ba-423b-b3f9-a246574e49bb_1690_dldesign_0_cycle1_af2pred (protein)
chain: AAALEVGRRTLAALERTAEAAIAAARATTPEEAAREMGRARAAAEQARLIGEGVPELAPRAEALAERVAAAAAALEAA
B34: design_614_ef6b398b-10cb-4a07-8087-96dafb4f9c83_591_dldesign_0_cycle1_af2pred (protein)
chain: MTPEEAARAALRSARAALESLKLAVEQGGTLEDVLALGAVAKQSAQAAVELGKQAPEIYEEVKKEAEKIKKEVEKAVAKAKA
B35: design_613_5efed0bc-64ba-423b-b3f9-a246574e49bb_1354_dldesign_0_cycle1_af2pred (protein)
chain: GEALKEALRQKALEAANKALALTSQLWTKDPARAQPAIALIIQGLETGDPKYFFEAAEKVAADPEAAGAAKAAGEYMEKANKL
B36: design_614_ef6b398b-10cb-4a07-8087-96dafb4f9c83_741_dldesign_0_cycle1_af2pred (protein)
chain: SELIERAKNLLEAAKVFLTAAQSALAAGQKATAATLAQQAIKYATEAAKLAKEAGDEKLAEEAKKVKEQAEKVLKQAQ
B37: design_613_5efed0bc-64ba-423b-b3f9-a246574e49bb_1441_dldesign_0_cycle1_af2pred (protein)
chain: SEAERLAEEARRVILSGTAEEGAAAAVAAARKALEAGNLEGANLVLYESALAFGEAQRRGTPEDRAILNRGLAEVSRITLELARAA
B38: design_613_5efed0bc-64ba-423b-b3f9-a246574e49bb_1285_dldesign_0_cycle1_af2pred (protein)
chain: GLKEELLKEVRKVKKEAEKNAKDLEKLNEYLAKALDIAKKAQEAGDKETIAEATKVANLAAKLALEVAKA

Target: CD276, Q5ZPR3
Sequence (Q5ZPR3 whole entry): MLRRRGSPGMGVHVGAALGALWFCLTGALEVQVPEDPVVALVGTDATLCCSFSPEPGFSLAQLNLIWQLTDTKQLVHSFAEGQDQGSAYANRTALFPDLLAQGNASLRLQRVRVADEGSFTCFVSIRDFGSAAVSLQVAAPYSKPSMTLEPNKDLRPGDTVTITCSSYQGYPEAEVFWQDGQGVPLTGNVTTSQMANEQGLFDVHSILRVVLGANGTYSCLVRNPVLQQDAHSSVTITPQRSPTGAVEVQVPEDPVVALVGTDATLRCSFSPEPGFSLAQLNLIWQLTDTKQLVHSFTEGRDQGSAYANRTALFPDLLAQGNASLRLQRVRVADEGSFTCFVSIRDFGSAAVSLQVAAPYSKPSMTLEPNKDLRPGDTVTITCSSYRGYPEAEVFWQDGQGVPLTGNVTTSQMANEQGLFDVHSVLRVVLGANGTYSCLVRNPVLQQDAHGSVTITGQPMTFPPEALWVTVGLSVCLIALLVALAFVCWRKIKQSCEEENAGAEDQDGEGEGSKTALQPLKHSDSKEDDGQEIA

Binder | binding in a display sort
B1 | not found
B2 | not found
B3 | not found
B4 | not found
B5 | not found
B6 | not found
B7 | not found
B8 | not found
B9 | not found
B10 | not found
B11 | not found
B12 | not found
B13 | not found
B14 | not found
B15 | not found
B16 | not found
B17 | not found
B18 | not found
B19 | not found

Binder | binding in a display sort
B20 | not found
B21 | not found
B22 | not found
B23 | not found
B24 | not found
B25 | not found
B26 | not found
B27 | not found
B28 | not found
B29 | not found
B30 | not found
B31 | not found
B32 | not found
B33 | not found
B34 | not found
B35 | not found
B36 | not found
B37 | not found
B38 | not found
